# According to PubChem BioAssay:
# A number with no mark means an inactive call. For some assays here: Entries with a potency or affinity are not part of this list. Calls of active or inactive are those of the source. Unless noted, no rule for the calls is given here.
# Assays:
# [1] = antimalarial activity against Dd2 strain (AID 2302;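 active = growth inhibition above 50% at the single 2 µM test dose, taken to imply half-maximal potency below 2 µM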;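 also: 0% = DMSO untreated growth and 100% = chloroquine plus artemisinin killed control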); settings: P. falciparum Dd2 in RBCs, LDH growth readout, 72 h; at 2 µM; active compounds read high
# [2] = HepG2 cytotoxicity, primary screen, cytotoxicity control for P. falciparum antimalarial project, cell-based, ATP luminescence (AID 2303;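 active = inhibition above 50%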;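 also: 0% = DMSO wells and 100% = digitonin-killed cells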); settings: HepG2 viability, 24-48 h, at 10 µM, active compounds read high
# [3] = target: L-lactate dehydrogenase (Plasmodium falciparum (isolate CDC / Honduras)) (UniProt Q27743); test: PfLDH activity inhibition – cell lysate, 3D7 strain, counter-screen for P. falciparum growth inhibition project (AID 2304);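 also: 0% = vehicle and 100% = reference inhibitor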; settings: P. falciparum 3D7 crude extract, LDH APAD/NBT absorbance; at 2 µM; active compounds read high
# Sequence of L-lactate dehydrogenase (Plasmodium falciparum (isolate CDC / Honduras)) (Q27743 whole entry, looked up): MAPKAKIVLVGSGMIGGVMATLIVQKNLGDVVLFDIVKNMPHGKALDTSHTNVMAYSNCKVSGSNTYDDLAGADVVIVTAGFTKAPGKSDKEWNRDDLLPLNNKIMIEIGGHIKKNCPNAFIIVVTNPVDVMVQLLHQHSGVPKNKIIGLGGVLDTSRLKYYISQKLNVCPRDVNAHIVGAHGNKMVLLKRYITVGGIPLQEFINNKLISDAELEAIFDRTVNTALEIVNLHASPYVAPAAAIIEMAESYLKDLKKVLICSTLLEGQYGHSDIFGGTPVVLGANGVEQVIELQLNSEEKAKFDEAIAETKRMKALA
# [4] = inhibition of 3D7 malaria parasite growth – strain 3D7 (AID 2306);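 also: 0% = DMSO wells and 100% = chloroquine plus artemisinin control wells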; settings: P. falciparum 3D7 erythrocytic growth, LDH absorbance, 72 h; at 2 µM; active compounds read high
# [5] = target: Calcium-dependent protein kinase 1 (Plasmodium falciparum (isolate 3D7)) (UniProt P62344); test: PfCDPK1 kinase inhibitors, biochemical, TCAMS library (AID 1159585; cut-off not given, nearly all actives have IC50 up to about 0.98 µM;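 also: inhibitors leave more ATP so luminescence rises with inhibition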); settings: recombinant PfCDPK1, Kinase-Glo ATP depletion luminescence
# Sequence of Calcium-dependent protein kinase 1 (Plasmodium falciparum (isolate 3D7)) (P62344 whole entry, looked up): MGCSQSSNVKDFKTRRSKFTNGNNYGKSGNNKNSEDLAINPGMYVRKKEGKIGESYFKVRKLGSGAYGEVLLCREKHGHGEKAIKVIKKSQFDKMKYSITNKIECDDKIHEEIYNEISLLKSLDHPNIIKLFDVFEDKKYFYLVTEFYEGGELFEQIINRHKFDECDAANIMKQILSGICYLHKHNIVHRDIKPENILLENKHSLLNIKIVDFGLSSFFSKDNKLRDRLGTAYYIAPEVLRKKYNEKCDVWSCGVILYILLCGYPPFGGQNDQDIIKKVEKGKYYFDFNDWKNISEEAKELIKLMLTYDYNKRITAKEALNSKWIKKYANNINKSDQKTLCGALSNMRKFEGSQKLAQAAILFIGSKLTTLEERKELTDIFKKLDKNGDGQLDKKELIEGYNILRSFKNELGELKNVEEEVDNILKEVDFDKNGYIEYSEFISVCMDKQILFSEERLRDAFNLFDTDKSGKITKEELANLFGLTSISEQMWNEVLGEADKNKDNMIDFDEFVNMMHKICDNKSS
# [6] = target: Plasmodium falciparum protein kinase 6 (PK6, PF3D7_1337100) (UniProt Q8IDW1); test: PfPK6 kinase inhibitors, biochemical, TCAMS library (AID 1159586); settings: recombinant PfPK6, Kinase-Glo ATP depletion luminescence
# Sequence of Plasmodium falciparum protein kinase 6 (PK6, PF3D7_1337100) (Q8IDW1 1-305): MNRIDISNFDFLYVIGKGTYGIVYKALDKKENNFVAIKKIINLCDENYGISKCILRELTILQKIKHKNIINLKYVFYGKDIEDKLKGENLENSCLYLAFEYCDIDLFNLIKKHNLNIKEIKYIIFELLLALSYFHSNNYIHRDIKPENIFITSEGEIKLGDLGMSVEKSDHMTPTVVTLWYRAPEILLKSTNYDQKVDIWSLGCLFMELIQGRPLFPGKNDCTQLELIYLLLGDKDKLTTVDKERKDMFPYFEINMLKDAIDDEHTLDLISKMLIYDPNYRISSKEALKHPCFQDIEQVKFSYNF
# [7] = target: Protein kinase 7 (PK7), Plasmodium falciparum 3D7 (PF3D7_0213400) (UniProt Q7YTF7); test: inhibition of Plasmodium PK7 catalytic activity – biochemical, TCAMS antimalarial set, Kinase-Glo luminescence (AID 1159587); settings: recombinant PfPK7, Kinase-Glo ATP depletion luminescence
# Sequence of Protein kinase 7 (PK7), Plasmodium falciparum 3D7 (PF3D7_0213400) (Q7YTF7 1-343): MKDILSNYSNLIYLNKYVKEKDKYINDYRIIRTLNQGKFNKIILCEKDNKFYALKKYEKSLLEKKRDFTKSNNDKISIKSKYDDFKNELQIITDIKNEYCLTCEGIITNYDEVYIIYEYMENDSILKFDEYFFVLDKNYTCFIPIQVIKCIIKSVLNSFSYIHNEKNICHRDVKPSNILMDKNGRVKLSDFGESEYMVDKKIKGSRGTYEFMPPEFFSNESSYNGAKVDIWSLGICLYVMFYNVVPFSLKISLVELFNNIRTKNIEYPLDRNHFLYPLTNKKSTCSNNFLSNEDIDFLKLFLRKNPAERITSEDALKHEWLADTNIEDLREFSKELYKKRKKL
# [8] = target: Calcium-dependent protein kinase 4 (Plasmodium falciparum (isolate 3D7)) (UniProt Q8IBS5); test: PfCDPK4 kinase inhibitors, biochemical, TCAMS library (AID 1159588; cut-off not given, nearly all actives have IC50 up to about 0.91 µM); settings: recombinant PfCDPK4, Kinase-Glo ATP depletion luminescence
# Sequence of Calcium-dependent protein kinase 4 (Plasmodium falciparum (isolate 3D7)) (Q8IBS5 whole entry, looked up): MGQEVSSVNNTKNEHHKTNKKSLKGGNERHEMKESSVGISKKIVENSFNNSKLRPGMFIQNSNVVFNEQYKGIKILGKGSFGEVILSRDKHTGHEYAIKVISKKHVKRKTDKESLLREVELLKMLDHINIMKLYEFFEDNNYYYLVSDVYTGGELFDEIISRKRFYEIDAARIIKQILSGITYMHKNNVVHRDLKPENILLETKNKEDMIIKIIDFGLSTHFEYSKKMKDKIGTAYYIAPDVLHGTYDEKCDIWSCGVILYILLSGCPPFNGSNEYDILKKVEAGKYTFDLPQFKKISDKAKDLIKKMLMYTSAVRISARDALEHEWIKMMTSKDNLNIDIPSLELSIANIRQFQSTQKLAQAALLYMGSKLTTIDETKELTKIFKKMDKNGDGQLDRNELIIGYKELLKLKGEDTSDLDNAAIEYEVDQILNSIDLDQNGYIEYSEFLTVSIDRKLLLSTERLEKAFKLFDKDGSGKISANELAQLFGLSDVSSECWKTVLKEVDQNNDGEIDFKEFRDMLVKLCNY
Structure (SMILES),growth inhibition [1],inhibition [2],inhibition [3],growth inhibition [4],outcome [5],outcome [6],outcome [7],outcome [8]
COc1cccc(NC(=O)c2cc([N+](=O)[O-])ccc2NC(=O)CN2CCc3ccccc3C2)c1,37%,5%,-1%,100% (active),inactive,inactive,inactive,inactive
O=C(Nc1cccc(-c2cccc(-c3nc4ccccc4[nH]3)c2)c1)Nc1ccc(Cl)c(Cl)c1,98% (active),78% (active),-3%,101% (active),inactive,inactive,inactive,inactive
CCCCCCN1CCC(NCc2ccc(C)cc2)CC1,4%,16%,-1%,93% (active),inactive,inactive,inactive,inactive
CCC[C@@H]([C@@H](CC1CCCCC1)C(=O)N[C@H](C(=O)Nc1nccs1)C(C)(C)SCCNC(=O)OCC)N(O)C=O,98% (active),45%,0%,99% (active),inactive,inactive,inactive,inactive
O=C(Nc1ccc(-c2ccc(-c3nc4ccccc4[nH]3)s2)cc1)Nc1ccc(Cl)c(Cl)c1,99% (active),89% (active),2%,102% (active),inactive,inactive,inactive,inactive
Cc1cc(-c2ccnc(Nc3cccc(C#N)c3)n2)cc(C)c1O,54% (active),50% (active),5%,88% (active),inactive,inactive,inactive,inactive
O=c1ccccn1CCCC1CCCCN1 (stereo not given),-1%,-1%,0%,96% (active),inactive,inactive,inactive,inactive
NC(=O)c1ccc(-c2ccc3ccnc(N)c3c2)cc1,98% (active),56% (active),-2%,101% (active),inactive,inactive,inactive,inactive
Cc1ccccc1Nc1nc(NCc2ccccc2)nc2ccccc12,35%,39%,-3%,88% (active),inactive,inactive,inactive,inactive
CCOc1ccccc1C1CCN(CCCCNC(=O)c2ccc(NC(=O)c3ccc(Cl)cc3)cc2)CC1,27%,13%,1%,95% (active),inactive,inactive,inactive,inactive
O=C1OC(c2cc3ccccc3n2S(=O)(=O)c2ccccc2)(c2cc3ccccc3n2S(=O)(=O)c2ccccc2)c2ccccc21,78% (active),1%,-1%,95% (active),inactive,inactive,inactive,inactive
CCOc1ccccc1CCNC(C)Cc1ccc(C(=O)Nc2ccc(CC(C)NCCc3cccc(Cl)c3)cc2)cc1 (stereo not given),59% (active),100% (active),-3%,97% (active),inactive,inactive,inactive,inactive
CC(C)NCc1cccc(-c2cccc(-c3nc4ccc(F)cc4[nH]3)c2)c1,85% (active),20%,2%,101% (active),inactive,inactive,inactive,inactive
COc1ccc(-c2ccc(NC(=O)c3ccc(C#N)cc3)cc2)cc1CN1CCNCC1,42%,23%,0%,96% (active),inactive,inactive,inactive,inactive
COc1ccc2nccc([C@@H](O)CN3CCC(NC(=O)c4cc5c(F)cc(F)cc5[nH]4)CC3)c2n1,74% (active),32%,-3%,101% (active),inactive,inactive,inactive,inactive
CC(C)CCn1c(Sc2ccc([N+](=O)[O-])cc2C(F)(F)F)nnc1-c1ccccc1Cl,43%,-5%,6%,99% (active),inactive,inactive,inactive,inactive
CN1CCC(C(=O)Nc2ccc(-c3ccc(-c4nc5ccc(C(F)(F)F)cc5[nH]4)s3)cc2)CC1,95% (active),53% (active),4%,101% (active),inactive,inactive,inactive,inactive
Cc1cc(N[C@@H](CC(C)C)C(=O)NCc2cccc(F)c2)nc(NCCc2ccccc2)n1,33%,6%,-1%,88% (active),inactive,inactive,inactive,inactive
COc1ccc2ncc(F)c(CCN3CCC(CNCc4cccc5c4OCO5)CC3)c2n1,37%,39%,-2%,93% (active),inactive,inactive,inactive,inactive
CN(C(=O)c1nn(-c2ccccn2)c2nccc(-c3cccs3)c12)C1CCCCC1,1%,4%,-1%,87% (active),inactive,inactive,inactive,inactive

Structure (SMILES),growth inhibition [1],inhibition [2],inhibition [3],growth inhibition [4],outcome [5],outcome [6],outcome [7],outcome [8]
CN1CCN(C(C(=O)NCc2cc(Cl)cc(Cl)c2)c2ccccc2-c2ccsc2)CC1 (stereo not given),80% (active),11%,2%,95% (active),inactive,inactive,inactive,inactive
CCCC(C(=O)OCCN(CC)CC)(c1ccc(Cl)cc1)c1ccc(Cl)cc1,87% (active),7%,2%,91% (active),inactive,inactive,inactive,inactive
Cc1cc2ccc(/C=C/C(=O)NC3CCC(CCN4CCc5ccc(C#N)cc5CC4)CC3)cc2[nH]1 (stereo not given),56% (active),19%,-1%,84% (active),inactive,inactive,inactive,inactive
CS(=O)(=O)CCNCc1ccc(-c2ccc3c(Nc4ccc(Cl)cc4F)ccnc3c2)o1,98% (active),6%,-3%,99% (active),inactive,inactive,inactive,inactive
CCCc1cn2c3c(cc(C(=O)N[C@@H](Cc4ccccc4)[C@H](O)CNC4CCOCC4)cc13)N(C)S(=O)(=O)CC2,98% (active),1%,3%,99% (active),inactive,inactive,inactive,inactive
O=C(/C=C/c1ccc(Cl)c(Cl)c1)N1CCC(NCc2c[nH]c3ccccc23)CC1,4%,36%,-2%,94% (active),inactive,inactive,inactive,inactive
Cc1nnsc1C(=O)Nc1cccc(-c2cccc(-c3nc4ccccc4[nH]3)c2)c1,34%,14%,1%,100% (active),inactive,inactive,inactive,inactive
CN(C)CC1CCCN1Cc1ccccc1-c1cnn(C)c(=O)c1Oc1cccc(C#N)c1 (stereo not given),15%,26%,4%,92% (active),inactive,inactive,inactive,inactive
FC(F)(F)c1ccc2nc(-c3ccc(-c4cccc(CN5CCN(c6ccncc6)CC5)c4)cc3)[nH]c2c1,99% (active),82% (active),2%,101% (active),inactive,inactive,inactive,inactive
CN1CCN(CCCN(C(=O)Nc2cc(C(F)(F)F)cc(C(F)(F)F)c2)c2ccccc2Cc2ccccc2)CC1,92% (active),35%,0%,89% (active),inactive,inactive,inactive,inactive
Fc1ccc2nc(-c3cccc(-c4ccc(CNCCc5ccncc5)cc4)c3)[nH]c2c1,100% (active),44%,4%,99% (active),inactive,inactive,inactive,inactive
CC(C)N1CCC(N(Cc2ccc(-c3ccc(C(F)(F)F)cc3)cc2)C(=O)CCCn2c(CCc3cccc(F)c3F)nc(=O)c3ccccc32)CC1,60% (active),45%,-5%,89% (active),inactive,inactive,inactive,inactive
O=C(Nc1ccc(N2CCCN(Cc3cccc(F)c3)CC2)cc1)c1cccs1,96% (active),2%,0%,96% (active),inactive,inactive,inactive,inactive
OC1CCCN(Cc2ccc(-c3ccc(-c4nc5ccc(F)cc5[nH]4)s3)cc2)C1 (stereo not given),99% (active),40%,-5%,100% (active),inactive,inactive,inactive,inactive
c1csc(-c2nc(N3CCCC3)ncc2-c2ccsc2)n1,75% (active),1%,3%,89% (active),inactive,inactive,inactive,inactive
Cc1cccc(NC(=O)N(Cc2cc3cc(C)cc(C)c3[nH]c2=O)C2CC2)c1,94% (active),3%,2%,97% (active),inactive,inactive,inactive,inactive
Cc1nc(-c2ccccc2)nc(N2CCN(C(=O)c3ccco3)CC2)c1Cc1ccccc1F,86% (active),7%,1%,95% (active),inactive,inactive,inactive,inactive
Cc1ccccc1C1CCN(C2CCC(NC(=O)/C=C/c3cc(F)ccc3C(F)(F)F)CC2)CC1 (stereo not given),25%,90% (active),2%,98% (active),inactive,inactive,inactive,inactive
CN(c1ccccc1)S(=O)(=O)c1cccc(NC(=O)c2ccc(-n3ccnc3)c([N+](=O)[O-])c2)c1,-8%,19%,2%,83% (active),inactive,inactive,inactive,inactive
CCc1c(CCNCCCCCCNC(C)(C)Cc2ccc3c(c2CC)OCO3)ccc(OC)c1OC,50% (active),100% (active),-1%,101% (active),inactive,inactive,inactive,inactive
